Screening data (PubChem)
The sample as a whole holds a higher share of hits than the screen did.
Shiga toxin inh – A qHTS for Small Molecule Inhibitors of Shiga Toxin. Vero cells, Shiga toxin protein synthesis inhibition reporter. 290,000 compounds, 9.2% hits. AID 2315, 2010. inhibition, % at 38.7 µM; in the data active = inhibition mostly above about 28%, no sharp cut-off; inactive = mostly below about 43%; also: 0% is about no effect
Vaccinia mCherry – qHTS for Stage-Specific Inhibitors of Vaccinia Orthopoxvirus: mCherry Reporter Primary qHTS | AID 720579, 2013 | Vaccinia virus mCherry reporter infection, fluorescence | 310,000 compounds, 0.63% hits | Potency, µM (highest dose often 36.5 µM), inactives show at the top dose activity change, negative = inhibition, usual class: inhibitors; calls by dose curve; tested in A549 cells; also: potency is read from the fitted curve at half-maximal effect; % is scaled to controls: 0 for no effect and ±100 for the full control effect; nearly all actives have a fitted effect of over 35% in size
Marburg entry inh – qHTS for inhibitors of binding or entry into cells for Marburg Virus; 300,000 compounds, 1.8% hits; Potency, µM (doses to about 37.8 µM), for inactives: at the highest dose activity change, negative = inhibition, hits mostly inhibitors; Marburg virus pseudotyped entry inhibition, cell reporter; calls by dose curve; tested in HEK293 cells; also: potency is read from the fitted curve at half-maximal effect; % is scaled to controls: 0 for no effect and ±100 for the full control effect
LASV entry inh – qHTS for Inhibitors of binding or entry into cells for Lassa Virus | Potency, µM (doses to about 37.9 µM), for inactives: at the highest dose activity change, negative = inhibition, actives largely listed as inhibitors | Lassa virus pseudotype entry inhibition, cell reporter | 300,000 compounds, 1.2% hits; calls by dose curve; tested in HEK293 cells; also: potency is read from the fitted curve at half-maximal effect; % is scaled to controls: 0 for no effect and ±100 for the full control effect; nearly all actives have a fitted effect of over 50% in size
VACV Venus inh – qHTS for Stage-Specific Inhibitors of Vaccinia Orthopoxvirus: Venus Reporter Primary qHTS | Vaccinia virus Venus reporter expression, fluorescence | Potency, µM (series often up to 36.5 µM), without a hit: at the highest dose activity change, negative = inhibition, most hits filed as inhibitors | 330,000 compounds, 0.46% hits; calls by dose curve; tested in A549 cells; also: potency is read from the fitted curve at half-maximal effect; % is scaled to controls: 0 for no effect and ±100 for the full control effect; nearly all actives have a fitted effect of over 30% in size
Cycloheximide cs – Cycloheximide Counterscreen for Small Molecule Inhibitors of Shiga Toxin; cell reporter, cycloheximide protein synthesis inhibition counterscreen; max response, %; 300,000 compounds, 12% hits; AID 2314, 2010; in the data active = max response mostly above about 13%, no sharp cut-off; inactive = mostly below about 14%; also: read at 38.3 µM for the half of the compounds with a filed dose; 0% is about no effect
* marks the source's active call; other numbers are inactive results; [ ] = dose if it differs, or a comment.

O=C(Nc1ccc(OC(F)(F)F)cc1)c1cnc2n(c1=O)CCS2 was read as Shiga toxin inh 21, Vaccinia mCherry -26%, VACV Venus inh -10% and Cycloheximide cs 16*.
CCCCC(CC)C(=O)Nc1ncc([N+](=O)[O-])s1 (centres undefined) was read as Shiga toxin inh -6, Vaccinia mCherry 10µM*, Marburg entry inh inconclusive, LASV entry inh inconclusive, VACV Venus inh inconclusive and Cycloheximide cs -4.
`C=C(C)c1cccc(C(C)(C)NC(=O)Nc2ccc(C)cn2)c1` gave Shiga toxin inh 63*, Vaccinia mCherry -23%, Marburg entry inh -27%, LASV entry inh -14%, VACV Venus inh -15% and Cycloheximide cs 21*.
O=C(c1ccco1)c1cn(CC(=O)N2CCCc3ccccc32)c2ccccc12 was read as Shiga toxin inh 16, Marburg entry inh inconclusive, LASV entry inh -2%, VACV Venus inh -8% and Cycloheximide cs 24*.
O=C(O)c1ccc(N/N=C2/CCCc3ccccc32)cc1 was read as Shiga toxin inh 59* and Cycloheximide cs 33*.
Cn1c(=O)c2c(nc(SCC(=O)Nc3ccccc3F)n2Cc2ccc(Cl)cc2)n(C)c1=O was read as Vaccinia mCherry -6%, Marburg entry inh -4%[46.1 µM], LASV entry inh -10%[46.1 µM] and VACV Venus inh -3%.
COC(=O)C1=C(C)NC(=O)/C1=C\c1cc(C)n(-c2c(C)cccc2C)c1C was read as Shiga toxin inh -10, Vaccinia mCherry -6%, Marburg entry inh 12µM*, LASV entry inh inconclusive, VACV Venus inh -5% and Cycloheximide cs -2.
`Cc1ccccc1OCCOCCN1CCCCCC1` gave Shiga toxin inh -5, Vaccinia mCherry -1%, Marburg entry inh 10µM*, LASV entry inh 9%[46.1 µM], VACV Venus inh -12% and Cycloheximide cs -2.
For c1ccc(-n2ncc3c(N4CCN(CCOc5cccc6ccccc56)CC4)ncnc32)cc1 the results were Shiga toxin inh 9, Marburg entry inh inconclusive, LASV entry inh inconclusive and Cycloheximide cs 4.
COC(=O)c1ccc(-c2nc(-c3ccc(Br)o3)no2)cc1 was read as Shiga toxin inh 30, Vaccinia mCherry inactive, VACV Venus inh -5% and Cycloheximide cs 21*.
CCN(CC)S(=O)(=O)c1ccc(F)c(C(=O)OC2CC(C)OC2=O)c1 (centres undefined) was read as Shiga toxin inh -16, Vaccinia mCherry -14%, Marburg entry inh 4%[46.1 µM], LASV entry inh inconclusive, VACV Venus inh -3% and Cycloheximide cs -6.
Cc1ccc(C)c(CN2C(=O)c3ccccc3S(=O)c3ccc(C(=O)NCCC4=CCCCC4)cc32)c1 (centres undefined) was read as Vaccinia mCherry -11%, Marburg entry inh inconclusive, LASV entry inh inconclusive and VACV Venus inh -19%.
Screening O=[N+]([O-])c1ccc(O)c(Nc2ncnc3ccccc23)c1 returned Shiga toxin inh 35, Marburg entry inh 4%, LASV entry inh 10% and Cycloheximide cs 17*.
`COc1ccc(/C=C/C(=O)OC2CCCN(C)C2)cc1` (centres undefined) gave Shiga toxin inh 48* and Cycloheximide cs 26*.
COc1ccc(C(=O)c2ccccc2Cl)cc1OC was read as Shiga toxin inh -11, Vaccinia mCherry inactive, Marburg entry inh inconclusive, LASV entry inh 22%, VACV Venus inh -11% and Cycloheximide cs -4.
`O=C(Nc1cccc(OCc2cc(=O)n3ccccc3n2)c1)c1ccccc1Br` gave Vaccinia mCherry inactive, LASV entry inh -27%[46.1 µM] and VACV Venus inh -9%.
`O=C(NCCc1ccccc1)c1cnc2ccccc2n1` gave Shiga toxin inh 106* and Cycloheximide cs 32*.
`Cc1scc(C(=O)NNC(=S)NC(C)c2ccccc2)c1C` (centres undefined) gave Shiga toxin inh 18, Vaccinia mCherry -2%, Marburg entry inh -8%, LASV entry inh -12%, VACV Venus inh -14% and Cycloheximide cs 0.
O=C(NCC1Cc2cccc(-c3cnccn3)c2O1)c1ccc(F)c(Cl)c1 (centres undefined) was read as Vaccinia mCherry -10% and VACV Venus inh -4%.
For CC(C)(C)N1C(=O)[C@H]2[C@H]3[C@H](O)[C@H](O)C/C(=N\OCc4ccccc4)[C@H]3CC[C@H]2C1=O the results were Marburg entry inh -9%[14.2 µM].
`O=C(O)CC(CC(=O)Nc1ccc(-n2ccc(C(F)(F)F)n2)cc1)c1ccccc1` (centres undefined) gave Shiga toxin inh 3, Vaccinia mCherry -10%, Marburg entry inh 6%[46.1 µM], LASV entry inh 8%[46.1 µM], VACV Venus inh -4% and Cycloheximide cs -3.
N#Cc1c(NC(=O)c2ccc(Cn3cc(Br)cn3)o2)sc2c1CCCCC2 was read as Shiga toxin inh 103, Vaccinia mCherry -13%, Marburg entry inh -30%, LASV entry inh 3%, VACV Venus inh inconclusive and Cycloheximide cs 39*.
For CC(C)(CO)NC(=O)c1cnn(-c2ncc3c(n2)-c2ccccc2CC3)c1C1CC1 the results were Vaccinia mCherry -14% and VACV Venus inh -8%.
For Cc1c(C#N)c(O)[nH]c(=O)c1N=Nc1ccc(S(N)(=O)=O)cc1 the results were Shiga toxin inh -1, Vaccinia mCherry inactive, Marburg entry inh 4%[46.1 µM], LASV entry inh 0%[46.1 µM], VACV Venus inh 6% and Cycloheximide cs -6.
Screening COc1ccccc1NC(=O)c1ccc(NC(=O)Cc2n[nH]c(=O)c3ccccc23)cc1 returned Shiga toxin inh -1 and Cycloheximide cs 1.
Screening COc1ccc(CNC(=O)c2csc3c2CCCC3)cc1 returned Vaccinia mCherry inconclusive, Marburg entry inh 11%, LASV entry inh 1% and VACV Venus inh -22%.
`O=C(COC(=O)C1CC(=O)N(Cc2ccccc2)C1)c1ccc(Br)cc1` (centres undefined) gave Shiga toxin inh -7, Vaccinia mCherry inactive, Marburg entry inh 3%, LASV entry inh 8%, VACV Venus inh -7% and Cycloheximide cs -1.
For Cc1sc(NC(=O)Cc2ccc3c(c2)OCO3)nc1-c1ccc2c(c1)CCN2C(=O)c1cccc(F)c1 the results were Shiga toxin inh 3, Vaccinia mCherry inactive, Marburg entry inh inconclusive, LASV entry inh 1%, VACV Venus inh -15% and Cycloheximide cs -1.
Cc1nc2c(cnn2-c2ccccc2Cl)c(=O)n1-c1ccc(C(C)C)cc1 was read as Shiga toxin inh -4, Vaccinia mCherry -16%, Marburg entry inh 15µM*, LASV entry inh 9.2µM*, VACV Venus inh 0% and Cycloheximide cs -3.
`CC(C)=Cc1cccc2[nH]c(O)c(N=Nc3ccc(S(N)(=O)=O)cc3)c12` gave LASV entry inh 4µM*.
